# Measurements as given in PMC11006913.
# Key:
# Assay in all cases: PBM; 200 nM protein, PBS
# Settings in all cases: dsDNA, one strand shown
# [1] = molecular target: HOXA4 (Homo sapiens, UniProt Q00056 201-287, W262R)
# [2] = molecular target: HOXA4 (Homo sapiens, UniProt Q00056 201-287, R217L)
# [3] = molecular target: HOXD13 (Homo sapiens, UniProt P35453 263-343, T313R)
# [4] = molecular target: HOXD13 (Homo sapiens, UniProt P35453 263-343)
# [5] = molecular target: HOXA4 (Homo sapiens, UniProt Q00056 201-287)
# Sequence of HOXA4 (Homo sapiens, UniProt Q00056 201-287) (Q00056 201-287): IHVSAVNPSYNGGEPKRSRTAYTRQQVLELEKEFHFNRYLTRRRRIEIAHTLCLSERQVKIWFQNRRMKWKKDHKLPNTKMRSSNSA
# [6] = molecular target: HOXD13 (Homo sapiens, UniProt P35453 263-343, T313A)
# Sequence of HOXD13 (Homo sapiens, UniProt P35453 263-343, T313A) (P35453 263-343 T313A): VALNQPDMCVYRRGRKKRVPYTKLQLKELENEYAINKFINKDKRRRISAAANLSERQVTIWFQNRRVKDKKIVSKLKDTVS
# [7] = molecular target: HOXA4 (Homo sapiens, UniProt Q00056 201-287, W262F)
# Sequence of HOXA4 (Homo sapiens, UniProt Q00056 201-287, W262F) (Q00056 201-287 W262F): as the sequence (Q00056 201-287) above, with W62F counted along it
# [8] = molecular target: HOXA2 (Homo sapiens, UniProt O43364 129-215, R185T)
# Sequence of HOXA2 (Homo sapiens, UniProt O43364 129-215, R185T) (O43364 129-215 R185T): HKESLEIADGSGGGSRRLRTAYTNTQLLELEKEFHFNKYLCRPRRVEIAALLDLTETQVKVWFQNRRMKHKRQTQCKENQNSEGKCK
# [9] = molecular target: HOXA2 (Homo sapiens, UniProt O43364 129-215, R185K)
# Sequence of HOXA2 (Homo sapiens, UniProt O43364 129-215, R185K) (O43364 129-215 R185K): as the sequence (O43364 129-215 R185T) above, with T57K counted along it
# [10] = molecular target: HOXA2 (Homo sapiens, UniProt O43364 129-215, Y150S)
# Sequence of HOXA2 (Homo sapiens, UniProt O43364 129-215, Y150S) (O43364 129-215 Y150S): as the sequence (O43364 129-215 R185T) above, with Y22S, T57R counted along it
# [11] = molecular target: HOXA2 (Homo sapiens, UniProt O43364 129-215)
# Sequence of HOXA2 (Homo sapiens, UniProt O43364 129-215) (O43364 129-215): as the sequence (O43364 129-215 R185T) above, with T57R counted along it
# [12] = molecular target: ALX4 (Homo sapiens, UniProt Q9H161 200-286, Q225E)
# Sequence of ALX4 (Q9H161 200-286 Q225E): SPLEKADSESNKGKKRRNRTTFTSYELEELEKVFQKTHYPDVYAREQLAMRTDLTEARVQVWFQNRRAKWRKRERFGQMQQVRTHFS
# [13] = molecular target: HOXC9 (Homo sapiens, UniProt P31274 178-260, R222W)
# Sequence of HOXC9 (P31274 178-260 R222W): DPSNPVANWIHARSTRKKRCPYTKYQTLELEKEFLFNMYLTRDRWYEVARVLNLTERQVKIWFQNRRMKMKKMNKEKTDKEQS
# [14] = molecular target: HOXB6 (Homo sapiens, UniProt P17509 132-218, K202E)
# Sequence of HOXB6 (Homo sapiens, UniProt P17509 132-218, K202E) (P17509 132-218 K202E): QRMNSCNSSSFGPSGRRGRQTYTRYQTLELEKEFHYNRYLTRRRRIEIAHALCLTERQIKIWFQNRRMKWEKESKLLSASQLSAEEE
# [15] = molecular target: HOXB6 (Homo sapiens, UniProt P17509 132-218)
# Sequence of HOXB6 (Homo sapiens, UniProt P17509 132-218) (P17509 132-218): as the sequence (P17509 132-218 K202E) above, with E71K counted along it
# [16] = molecular target: ALX3 (Homo sapiens, UniProt O95076 139-225, N203Q)
# Sequence of ALX3 (Homo sapiens, UniProt O95076 139-225, N203Q) (O95076 139-225 N203Q): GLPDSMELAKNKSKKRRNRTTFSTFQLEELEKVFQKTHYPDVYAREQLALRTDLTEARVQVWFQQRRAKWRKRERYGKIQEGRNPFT
# [17] = molecular target: ALX3 (Homo sapiens, UniProt O95076 139-225)
# Sequence of ALX3 (Homo sapiens, UniProt O95076 139-225) (O95076 139-225): as the sequence (O95076 139-225 N203Q) above, with Q65N counted along it
# [18] = molecular target: ALX3 (Homo sapiens, UniProt O95076 139-225, L168Q)
# Sequence of ALX3 (Homo sapiens, UniProt O95076 139-225, L168Q) (O95076 139-225 L168Q): as the sequence (O95076 139-225 N203Q) above, with L30Q, Q65N counted along it
# [19] = molecular target: ALX3 (Homo sapiens, UniProt O95076 139-225, L168V)
# Sequence of ALX3 (Homo sapiens, UniProt O95076 139-225, L168V) (O95076 139-225 L168V): as the sequence (O95076 139-225 N203Q) above, with L30V, Q65N counted along it
# [20] = molecular target: ALX3 (Homo sapiens, UniProt O95076 139-225, N203S)
# Sequence of ALX3 (Homo sapiens, UniProt O95076 139-225, N203S) (O95076 139-225 N203S): as the sequence (O95076 139-225 N203Q) above, with Q65S counted along it
# Sequence of HOXD13 (Homo sapiens, UniProt P35453 263-343, T313R) (P35453 263-343 T313R): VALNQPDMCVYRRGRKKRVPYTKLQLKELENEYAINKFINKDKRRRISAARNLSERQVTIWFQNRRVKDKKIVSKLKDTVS
# Sequence of HOXA4 (Homo sapiens, UniProt Q00056 201-287, W262R) (Q00056 201-287 W262R): as the sequence (Q00056 201-287) above, with W62R counted along it
# Sequence of HOXD13 (Homo sapiens, UniProt P35453 263-343) (P35453 263-343): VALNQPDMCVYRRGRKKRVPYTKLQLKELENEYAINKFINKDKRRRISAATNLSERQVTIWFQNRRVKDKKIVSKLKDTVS
# Sequence of HOXA4 (Homo sapiens, UniProt Q00056 201-287, R217L) (Q00056 201-287 R217L): as the sequence (Q00056 201-287) above, with R17L counted along it
sequence,measurement,setting,value
AGAAGGGG,binding signal,[1],"9.84 upbm affinity estimate (log intensity, higher = more binding, comparable within an allelic series)"
same,binding signal,[2],"9.53 upbm affinity estimate (log intensity, higher = more binding, comparable within an allelic series)"
same,binding signal,[3],"9.5 upbm affinity estimate (log intensity, higher = more binding, comparable within an allelic series)"
same,binding signal,[4],"9.51 upbm affinity estimate (log intensity, higher = more binding, comparable within an allelic series)"
same,binding signal,[5],"9.57 upbm affinity estimate (log intensity, higher = more binding, comparable within an allelic series)"
same,binding signal,[6],"9.57 upbm affinity estimate (log intensity, higher = more binding, comparable within an allelic series)"
same,binding signal,[7],"9.68 upbm affinity estimate (log intensity, higher = more binding, comparable within an allelic series)"
CACTGGCC,binding signal,[1],"9.86 upbm affinity estimate (log intensity, higher = more binding, comparable within an allelic series)"
same,binding signal,[8],"7.06 upbm affinity estimate (log intensity, higher = more binding, comparable within an allelic series)"
same,binding signal,[2],"9.9 upbm affinity estimate (log intensity, higher = more binding, comparable within an allelic series)"
same,binding signal,[9],"10.5 upbm affinity estimate (log intensity, higher = more binding, comparable within an allelic series)"
same,binding signal,[5],"9.86 upbm affinity estimate (log intensity, higher = more binding, comparable within an allelic series)"
same,binding signal,[10],"10.5 upbm affinity estimate (log intensity, higher = more binding, comparable within an allelic series)"
same,binding signal,[7],"9.96 upbm affinity estimate (log intensity, higher = more binding, comparable within an allelic series)"
same,binding signal,[11],"7.16 upbm affinity estimate (log intensity, higher = more binding, comparable within an allelic series)"
CAATAAAG,binding signal,[1],"10.4 upbm affinity estimate (log intensity, higher = more binding, comparable within an allelic series)"
same,binding signal,[12],"10.7 upbm affinity estimate (log intensity, higher = more binding, comparable within an allelic series)"
same,binding signal,[3],"10.8 upbm affinity estimate (log intensity, higher = more binding, comparable within an allelic series)"
same,binding signal,[4],"11.9 upbm affinity estimate (log intensity, higher = more binding, comparable within an allelic series)"
same,binding signal,[5],"11.7 upbm affinity estimate (log intensity, higher = more binding, comparable within an allelic series)"
same,binding signal,[6],"11.7 upbm affinity estimate (log intensity, higher = more binding, comparable within an allelic series)"
same,binding signal,[13],"11.1 upbm affinity estimate (log intensity, higher = more binding, comparable within an allelic series)"
CACCCTGG,binding signal,[1],"9.95 upbm affinity estimate (log intensity, higher = more binding, comparable within an allelic series)"
same,binding signal,[2],"9.74 upbm affinity estimate (log intensity, higher = more binding, comparable within an allelic series)"
same,binding signal,[5],"9.78 upbm affinity estimate (log intensity, higher = more binding, comparable within an allelic series)"
same,binding signal,[7],"9.87 upbm affinity estimate (log intensity, higher = more binding, comparable within an allelic series)"
GGGGCACC,binding signal,[1],"9.71 upbm affinity estimate (log intensity, higher = more binding, comparable within an allelic series)"
same,binding signal,[14],"8.98 upbm affinity estimate (log intensity, higher = more binding, comparable within an allelic series)"
same,binding signal,[2],"9.76 upbm affinity estimate (log intensity, higher = more binding, comparable within an allelic series)"
same,binding signal,[5],"9.9 upbm affinity estimate (log intensity, higher = more binding, comparable within an allelic series)"
same,binding signal,[7],"9.88 upbm affinity estimate (log intensity, higher = more binding, comparable within an allelic series)"
same,binding signal,[15],"8.89 upbm affinity estimate (log intensity, higher = more binding, comparable within an allelic series)"
AGGCTGGG,binding signal,[1],"9.88 upbm affinity estimate (log intensity, higher = more binding, comparable within an allelic series)"
same,binding signal,[2],"9.85 upbm affinity estimate (log intensity, higher = more binding, comparable within an allelic series)"
same,binding signal,[3],"9.56 upbm affinity estimate (log intensity, higher = more binding, comparable within an allelic series)"
same,binding signal,[4],"9.59 upbm affinity estimate (log intensity, higher = more binding, comparable within an allelic series)"
same,binding signal,[5],"9.82 upbm affinity estimate (log intensity, higher = more binding, comparable within an allelic series)"
same,binding signal,[6],"9.67 upbm affinity estimate (log intensity, higher = more binding, comparable within an allelic series)"
same,binding signal,[7],"9.84 upbm affinity estimate (log intensity, higher = more binding, comparable within an allelic series)"
ATCCCCCC,binding signal,[1],"9.64 upbm affinity estimate (log intensity, higher = more binding, comparable within an allelic series)"
same,binding signal,[8],"7.17 upbm affinity estimate (log intensity, higher = more binding, comparable within an allelic series)"
same,binding signal,[2],"9.49 upbm affinity estimate (log intensity, higher = more binding, comparable within an allelic series)"
same,binding signal,[16],"7.65 upbm affinity estimate (log intensity, higher = more binding, comparable within an allelic series)"
same,binding signal,[9],"10.1 upbm affinity estimate (log intensity, higher = more binding, comparable within an allelic series)"
same,binding signal,[5],"9.5 upbm affinity estimate (log intensity, higher = more binding, comparable within an allelic series)"
same,binding signal,[17],"7.91 upbm affinity estimate (log intensity, higher = more binding, comparable within an allelic series)"
same,binding signal,[18],"7.61 upbm affinity estimate (log intensity, higher = more binding, comparable within an allelic series)"
same,binding signal,[19],"7.58 upbm affinity estimate (log intensity, higher = more binding, comparable within an allelic series)"
same,binding signal,[10],"10.4 upbm affinity estimate (log intensity, higher = more binding, comparable within an allelic series)"
same,binding signal,[7],"9.46 upbm affinity estimate (log intensity, higher = more binding, comparable within an allelic series)"
same,binding signal,[20],"7.67 upbm affinity estimate (log intensity, higher = more binding, comparable within an allelic series)"
same,binding signal,[11],"7.3 upbm affinity estimate (log intensity, higher = more binding, comparable within an allelic series)"
